# High-throughput results: PubChem, The Scripps Research Institute Molecular Screening Center
# FBW7 act – FBW7 E3 ligase activators, primary screen, biochemical, AlphaScreen, human | F-box/WD repeat-containing protein 7 (Homo sapiens), Q969H0 | AlphaScreen FBW7–phospho-cyclin E peptide binding, activator screen | normalized activity (activation), % at 26.1 µM | 650,000 compounds, 0.13% hits | AID 1259310, 2017; in the data active = normalized activity above about 1.9%;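 note: purified mutant Fbw7 with reduced substrate affinity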
# Target sequence (Q969H0 whole entry, looked up): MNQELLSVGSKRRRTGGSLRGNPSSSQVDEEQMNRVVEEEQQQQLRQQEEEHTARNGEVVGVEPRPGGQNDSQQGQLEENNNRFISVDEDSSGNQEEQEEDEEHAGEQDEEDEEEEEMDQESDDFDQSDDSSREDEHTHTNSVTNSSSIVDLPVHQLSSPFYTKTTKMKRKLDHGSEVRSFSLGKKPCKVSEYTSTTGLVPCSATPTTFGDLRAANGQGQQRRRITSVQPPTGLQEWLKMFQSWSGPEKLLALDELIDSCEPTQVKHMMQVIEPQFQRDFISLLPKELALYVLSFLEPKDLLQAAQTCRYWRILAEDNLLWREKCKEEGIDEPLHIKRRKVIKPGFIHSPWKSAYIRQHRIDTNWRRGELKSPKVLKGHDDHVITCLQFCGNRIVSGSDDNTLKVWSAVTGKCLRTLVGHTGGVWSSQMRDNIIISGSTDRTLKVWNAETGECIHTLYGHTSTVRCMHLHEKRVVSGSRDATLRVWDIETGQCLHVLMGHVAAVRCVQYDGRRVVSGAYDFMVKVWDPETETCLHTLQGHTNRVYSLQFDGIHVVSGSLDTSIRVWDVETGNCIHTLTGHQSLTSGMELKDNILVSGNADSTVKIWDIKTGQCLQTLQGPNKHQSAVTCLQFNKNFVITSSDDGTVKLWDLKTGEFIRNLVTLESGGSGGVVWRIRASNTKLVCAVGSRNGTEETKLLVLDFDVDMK
# MITF inh – MITF inhibitors, primary screen, biochemical, AlphaScreen, human | Microphthalmia-associated transcription factor (Homo sapiens), O75030 | inhibition, % at 2.6 µM | AlphaScreen MITF homodimerization, bead proximity signal | 650,000 compounds, 0.91% hits; in the data active = inhibition above about 50%;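 note: 0% = vehicle wells with protein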
# TEAD-YAP inh – TEAD-YAP interaction inhibition, primary screen, TEAD-YAP interaction inhibitor project, luminescence, HEK-TIYL cells; TEAD-Gal4/YAP UAS-luciferase luminescence; inhibition, % at 9.12 µM; 640,000 compounds, 1.4% hits; AID 1259422, 2018; in the data active = inhibition above about 32%;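 note: 0% = median of test compound wells and 100% = reference inhibitor wells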
# GPR151 activ – activators of human GPR151, primary screen, cell-based, PathHunter beta-arrestin, luminescence; G-protein coupled receptor 151 (Homo sapiens), Q8TDV0; PathHunter beta-arrestin GPR151 cells; activation, % at 11.2 µM; 650,000 compounds, 1% hits; in the data active = activation above about 4.9%;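 note: 0% = median of compound wells and 100% = cells with positive control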
# GPR151 confirm – GPR151 activators, triplicate retest, confirmation, cell-based, PathHunter beta-arrestin, luminescence. shares compounds with GPR151 activ. GPR151 PathHunter beta-arrestin cells, 90 min; % of EA-reagent control over plate median. activation, % at 11.2 µM. 6,700 tested, under 10 active. AID 1508609, 2020;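 active = mean percent activation across replicates above the confirmation screen cutoff of 4.91%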
# GPR119 counter – GPR119 activators in beta-arrestin cells, counter-screen for GPR151 activator project, cell-based, PathHunter beta-arrestin, luminescence, triplicate | shares compounds with GPR151 activ | 90 min; 0 = compound-well median, 100 = enzyme-acceptor control | activation, % at 11.2 µM | 6,700 compounds, 0.3% hits | AID 1508611, 2020;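 active = mean percent activation in the counterscreen above 29.09%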;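 note: counterscreen on off-target GPR119 to flag nonselective hits from the GPR151 activator screen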
# An asterisk follows results filed as active; / = not tested or not shown; ! = repeats disagree. In the library only some 3.4% were active in any assay of this set; here they are far more common.
SMILES,FBW7 act,MITF inh,TEAD-YAP inh,GPR151 activ,GPR151 confirm,GPR119 counter
Cc1ccc(C)c(NS(=O)(=O)c2c(C)ccc3nsnc23)c1,-0.2,-8.9,-4.7,0.6,/,/
COc1cccc(NC(=O)c2sc(C)nc2C)c1,0.2,8.2,-19.2,-4.3,/,/
COc1ccc(/C=C2\C(=O)N(c3ccc(Cl)c(C(=O)O)c3)N=C2C)cc1OC,-0.1,2.4,-6.1,5.7*,-0.1,11.2
OC(COCc1ccc2c(c1)OCO2)CN1CCN(Cc2ccccc2)CC1 (centres undefined),-0.1,1.2,1.8,6.9*,0.4,-2.2
CCCCCOc1ccc(NC(=O)C(=O)NCCN2CCOCC2)cc1,0.4,10.6,6.5,-0.7,/,/
COc1c(Cl)cc(C(=O)NCc2ccc3c(c2)OCO3)cc1Cl,0.2,-0.3,-6.4,5.9*,-0.5,-8.5
CCOC(=O)c1c(NC(=O)COc2ccc3c(c2)OCO3)sc2c1CCCC2,-0.1,-13.2,3.5,5.4*,0.2,9.9
O=C(C1CCN(S(=O)(=O)c2ccccc2)CC1)N1CCCC2CCCCC21 (centres undefined),-0.1,11.3,3.7,6.2*,0.8,5.3
COCCCNCCCCOc1ccc(Cl)c(Cl)c1,0.0,11.0,-6.9,0.4,/,/
CCOC(=O)CN(C)Cc1ccc(OC)cc1OC,0.0,-0.7,-8.9,-0.3,/,/
O=C1CC(NCCCc2ccccc2)C(=O)N1c1ccc(Br)cc1 (centres undefined),0.2,-0.8,-1.2,11.0*,-0.7,-3.7
COc1ccccc1-c1nnc2sc(-c3ccc4c(c3)OCCO4)nn12,-0.5,-10.0,52.8*,5.7*,0.7,9.0
COc1cc(C2NC(=S)NC(C)=C2C(=O)OC(C)C)ccc1O (centres undefined),0.6,13.8,-2.3,-1.0,/,/
CC1=C(C(=O)NC(C)C)C2(CCCCC2)OC1=O,-0.1,-6.5,-3.9,7.3*,1.1,-7.2
O=C(OCc1nc2ccccc2s1)c1ccccc1,0.0,-14.3,-0.6,6.7*,-0.2,-7.6
O=C(c1ccccc1[N+](=O)[O-])N1CC2C3C=CC(C3)C2C1 (centres undefined),-0.1,-1.6,4.6,-0.2,/,/
Oc1ccc(CCNc2nc(Nc3ccc(C(F)(F)F)cc3)nc3c2ncn3-c2ccsc2)cc1,0.2,0.1,25.4,-1.3,/,/
Cc1cccc(NC(=O)c2ccc([N+](=O)[O-])c(C)c2)n1,-0.1,-1.6,-47.1,-4.2,/,/
Cc1cc(Nc2ccc(Oc3ccccc3)cc2)nc(NCCCN2CCCC2=O)n1,0.0,4.8,14.8,6.8*,-0.9,2.6
COCCNC(=O)c1nnc(-c2ccccc2)o1,-0.1,41.2,-21.4,0.8,/,/
COC(=O)C1CCCCN1Cc1nc(N2CCSCC2)c2cc(C)ccc2n1 (centres undefined),0.1,8.4,-0.6,-1.6,/,/
CCOc1ccccc1NC(=O)c1ccc(F)c(S(=O)(=O)N2CCN(c3ccccn3)CC2)c1,-0.2,4.0,9.9,6.0*,-0.6,-1.9
CCCCCOC(=O)C1=C(C)N(C)C(=O)NC1c1ccccc1Cl (centres undefined),-0.1,-3.2,1.5,5.0*,0.9,11.8
CCCCCn1c(=O)c2c(nc3n(Cc4ccc(OC)cc4)c(C)cn23)n(C)c1=O,0.2,0.6,6.8,4.9*,-0.8,-7.2
CC(=O)Cn1c(=O)c2c(nc3n(-c4ccccc4)c(C)c(C)n23)n(C)c1=O,-0.1,11.4,7.8,11.1*,0.0,4.4
SMILES,FBW7 act,MITF inh,TEAD-YAP inh,GPR151 activ,GPR151 confirm,GPR119 counter
COc1ccc(-c2nnc(SCC(=O)N3c4ccccc4CC3C)o2)cc1 (centres undefined),0.0,3.8,-9.6,5.8*,1.2,13.4
CCOc1ccc(NC(=O)c2nnn(-c3ccccc3OC)c2C)cc1,0.7,9.3,-1.8,5.7*,-0.2,0.0
N#Cc1cc2c(nc1SCc1ccc([N+](=O)[O-])cc1)CCCCC2,0.0,-0.6,1.7,6.1*,0.0,-9.4
CNC(=O)c1c(NC(=O)COc2cccc(C)c2C)sc2c1CCCC2,-0.1,0.2,-6.9,5.2*,0.1,0.7
O=C1CCCN1CCCNc1nc(NCc2cccnc2)nc2c1ncn2CCN1CCCC1=O,0.2,15.5,-7.2,6.7*,-0.9,-15.3
Fc1ccccc1-c1cccc2ccc(N3CCN(c4ncnc5nc[nH]c45)CC3)nc12,-0.1,-6.1,-6.9,6.3*,0.1,11.9
CCOc1ccc(NC(=O)CN(c2cccc(F)c2)S(C)(=O)=O)cc1,0.0,0.2,-0.3,3.8,/,/
Cc1cc(C)c(S(=O)(=O)NC(C)(C)C)c(C)c1,0.3,7.4,5.3,-1.2,/,/
COc1cc(C2C(C#N)=C(N)Oc3n[nH]c(-c4cccc([N+](=O)[O-])c4)c32)cc(OC)c1O (centres undefined),0.0,0.7,10.5,6.0*,-0.6,8.1
C=CCNC(=O)C(=O)NCC1OCCCN1S(=O)(=O)c1ccc(F)cc1C (centres undefined),0.0,-0.3,-2.8,7.3*,0.4,-6.3
O=C1NCC(O)=C1C=Nc1ccc(O)cc1,0.2,15.0,5.0,0.2,/,/
COc1cc2c(cc1/C=C1/NC(=O)N(c3cccc(Cl)c3)C1=O)OCO2,-0.1,1.0,11.2,8.5*,0.3,6.8
CCNc1nc(NCCc2ccc(O)cc2)c2ncn(-c3ccsc3)c2n1,0.2,9.8,16.6,0.0,/,/
O=C(CSCc1c(Cl)cccc1Cl)N1CCOCC1,0.0,-8.9,-9.1,-0.9,/,/
CCC1CCCCN1CCN1C(=O)C2C(C(=O)Nc3cccc(C)c3)C3C=CC2(O3)C1C(=O)NC1CCCC(C)C1C (centres undefined),-0.3,1.4,6.4,12.9*,-0.2,-5.4
Brc1ccc(SCCc2ccncc2)cc1,0.6,21.6,2.0,12.3*,-1.2,-13.7
CSc1cccc(NC(=O)C2C3C=CC4(O3)C2C(=O)N(C(C)C)C4C(=O)NC2CCCC(C)C2C)c1 (centres undefined),0.0,7.9,3.7,5.8*,0.6,-0.9
COc1ccc2[nH]cc(CCNC(=O)c3ccc(Br)cc3)c2c1,0.1,-3.0,-3.4,9.4*,0.3,-6.4
O=C(NCc1ccncc1)C1CC12CCN(Cc1cnn(-c3ccccc3)c1)CC2 (centres undefined),-0.1,-5.4,9.2,-0.2,/,/
O=C1C2CCCCC2C(=O)N1c1ccc2c(c1)CCC2 (centres undefined),-0.1,18.6,-18.3,-2.9,/,/
